{
  "source": "PubChem BioAssay (NCI)",
  "note": "Compounds without any hit were thinned out: in the full panel of roughly 79,000, 15% have a hit. Unmarked numbers belong to inactive results. Active and inactive are the calls of the source. Rule as the data show it: active = growth inhibition above about 70%; inactive = the rest.",
  "data": [
    {"experiment": "NCI Yeast Anticancer Drug Screen. Data for the mec2-1 strain (AID 157)", "details": "S. cerevisiae mec2-1 strain, at 50.0 µM, hits give high values", "summary_of_the_method": "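Growth inhibition is read against vehicle-treated controls after compound exposure of the mec2-1 yeast strain, which is defective in DNA damage repair or cell cycle control.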", "values": [
      {"smiles": "CN(C)CCCNc1cc(O)c2c(c1O)C(=O)c1ccccc1C2=O", "growth inhibition": "97.6% (active)"},
      {"smiles": "CCCCC#CC(=O)OCCCCC", "growth inhibition": "-3.1%"},
      {"smiles": "CCCCCCN(CCCCCC)CCC(=O)c1ccc2cc(Cl)c3ccccc3c2c1", "growth inhibition": "82% (active)"},
      {"smiles": "CC(C)C1=C2CCC3(C)C(CCC4C5C6OCC5(CCC6(C)C)CCC43C)C2(C)CC1", "note": "(stereo not drawn)", "growth inhibition": "77.5% (active)"},
      {"smiles": "O=C(CC(O)(CC(=O)OCc1ccccc1)C(=O)OCc1ccccc1)OCc1ccccc1", "growth inhibition": "99.5% (active)"},
      {"smiles": "CCc1c(C)[nH]c2c([N+](=O)[O-])cccc12", "growth inhibition": "94.5% (active)"},
      {"smiles": "CSc1ncc2c(n1)-c1ccccc1OC2NC1CC1", "note": "(stereo not drawn)", "growth inhibition": "62.5%"},
      {"smiles": "CC(C)c1cc(O)c2c(c1O)C1CC3C(C)(C)CCC[C@]23C(=O)O1", "note": "(stereo partly drawn)", "growth inhibition": "95% (active)"},
      {"smiles": "O=C1C(=O)c2cc(Br)cc([N+](=O)[O-])c2-c2ccc(Br)cc21", "growth inhibition": "98.3% (active)"},
      {"smiles": "NSc1ccccn1", "growth inhibition": "93.5% (active)"},
      {"smiles": "CCCCCCCCCCCCOC(=O)C[n+]1cccc(C(=O)Nc2ccccc2)c1", "growth inhibition": "99.4% (active)"},
      {"smiles": "NC(=S)SCCC(=O)O", "growth inhibition": "-41.5%"},
      {"smiles": "O=C(O)Cc1ccc2c3c(cccc13)CC2", "growth inhibition": "91.8% (active)"}
    ]},
    {"experiment": "NCI Yeast Anticancer Drug Screen. Data for the sgs1 mgt1 strain (AID 161);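 also: 0% = growth of cultures given vehicle only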", "details": "S. cerevisiae sgs1 mgt1 strain, at 5.0 µM (retest, dose inferred, filed as 0.5), hits give high values", "summary_of_the_method": "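Compounds are added to genetically altered yeast, and growth is compared with cultures given vehicle alone to give percent inhibition.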", "values": [
      {"smiles": "CC(=O)Sc1ccc(Br)cc1", "growth inhibition": "3%"},
      {"smiles": "CC(C)OCc1cccc2ccnc(COC(C)C)c12", "growth inhibition": "-10%"},
      {"smiles": "Nc1ccc2c(c1)C(=O)c1ccccc1-2", "growth inhibition": "0%"},
      {"smiles": "O=C1Nc2ccc([N+](=O)[O-])c3c([N+](=O)[O-])ccc1c23", "growth inhibition": "3%"},
      {"smiles": "Cc1ccc(NC(=O)Oc2ccc(C(C)(C)C)cc2Br)cc1NC(=O)Oc1ccc(C(C)(C)C)cc1Br", "growth inhibition": "3%"},
      {"smiles": "O=C1C(Cl)=C(Nc2ccc(S(=O)(=O)O)cc2)C(=O)c2ccccc21", "growth inhibition": "35%"},
      {"smiles": "N/C(=N\\OC(=O)Nc1ccccc1)c1ccccc1", "growth inhibition": "13%"},
      {"smiles": "O=C1c2ccccc2C(=O)c2cc(N3C(=O)C=CC3=O)ccc21", "growth inhibition": "96% (active)"},
      {"smiles": "CCCCN=C(c1ccc(O)cc1)c1ccc(OC)cc1O", "growth inhibition": "-2%"},
      {"smiles": "Cc1ccc(S(=O)(=O)c2cc(O)c(O)c3ccc(Br)cc23)cc1", "growth inhibition": "16%"},
      {"smiles": "CC(C)(C)NC(=S)N/N=C/c1cc(Cl)cc(Cl)c1O", "growth inhibition": "97% (active)"},
      {"smiles": "Oc1ccc2c(c1)OCC1c3ccccc3OC21", "note": "(stereo not drawn)", "growth inhibition": "28%"},
      {"smiles": "OCCSC(=S)Nc1ccc(Cl)c(Cl)c1", "growth inhibition": "78% (active)"},
      {"smiles": "CCCC[N-]CC(O)C[NH-].O=C(O)CC(=O)O.[Pt+2]", "note": "(stereo not drawn)", "growth inhibition": "1%"},
      {"smiles": "N=C(N)c1cccc(-c2ccc(-c3ccccc3)o2)c1", "growth inhibition": "0%"},
      {"smiles": "C#CC(CC(C)C)(CC(C)C)OC(=O)Nc1ccccc1", "growth inhibition": "4%"},
      {"smiles": "CCCCOc1ccc(-c2c(COC(=O)NC)c(COC(=O)NC)c(C)n2C)cc1", "growth inhibition": "21%"},
      {"smiles": "O=C(Nc1cccc2ccccc12)OCCCCCCl", "growth inhibition": "1%"},
      {"smiles": "C=CCOc1ccc(/C=N/NC(N)=S)cc1", "growth inhibition": "15%"},
      {"smiles": "Fc1ccc2[nH]ccc2c1", "growth inhibition": "5%"},
      {"smiles": "C=C1C(=O)[C@]23C[C@H]1CC[C@H]2[C@@]12CO[C@@H](O)[C@@H]1C(C)(C)[C@@H](O)C[C@@H]2OC3=O", "growth inhibition": "9%"},
      {"smiles": "N#Cc1ccc([N+](=O)[O-])cc1C#N", "growth inhibition": "-56%"},
      {"smiles": "N=C(N)c1ccc(Oc2ccc(Oc3ccc(C(=N)N)cc3)cc2)cc1", "growth inhibition": "59%"},
      {"smiles": "CCC=Nc1c(O)cc(-c2ccccc2)n(C)c1=O", "growth inhibition": "40%"},
      {"smiles": "COc1ccc(CN2CCCN(Cc3ccc(OC)cc3OC)C2c2cc(Cl)ccc2O)c(OC)c1", "growth inhibition": "2%"},
      {"smiles": "CCN(CC)c1ccc(/C=C2/C[N+](C)(C)C/C(=C/c3ccc(N(CC)CC)cc3)C2=O)cc1", "growth inhibition": "-13%"},
      {"smiles": "O=P1(Cc2ccccc2)c2ccccc2-c2ccccc21", "growth inhibition": "-24%"},
      {"smiles": "CN(C)CCCNc1cc(O)c2c(c1O)C(=O)c1ccccc1C2=O", "growth inhibition": "26%"},
      {"smiles": "CCCCC#CC(=O)OCCCCC", "growth inhibition": "1%"},
      {"smiles": "CCCCCCN(CCCCCC)CCC(=O)c1ccc2cc(Cl)c3ccccc3c2c1", "growth inhibition": "33%"},
      {"smiles": "CC(C)C1=C2CCC3(C)C(CCC4C5C6OCC5(CCC6(C)C)CCC43C)C2(C)CC1", "note": "(stereo not drawn)", "growth inhibition": "19%"},
      {"smiles": "O=C(CC(O)(CC(=O)OCc1ccccc1)C(=O)OCc1ccccc1)OCc1ccccc1", "growth inhibition": "-4%"},
      {"smiles": "CCc1c(C)[nH]c2c([N+](=O)[O-])cccc12", "growth inhibition": "-3%"},
      {"smiles": "CSc1ncc2c(n1)-c1ccccc1OC2NC1CC1", "note": "(stereo not drawn)", "growth inhibition": "17%"},
      {"smiles": "CC(C)c1cc(O)c2c(c1O)C1CC3C(C)(C)CCC[C@]23C(=O)O1", "note": "(stereo partly drawn)", "growth inhibition": "-5%"}
    ]}
  ]
}
